Source: the supplement of paper PMC11732987, “Enantioselective OTUD7B fragment discovery through chemoproteomics screening and high-throughput optimisation” (Communications Chemistry, 2025)

Key:
Experiment in all cases: log2 ratio of Biotin-Ahx-Ub-VS probe labelling (fragment/DMSO); higher = less target engagement (more negative = stronger competition), active = hit call of the paper (q ≤ 0.05, log2 ratio ≤ -1)
Conditions in all cases: compound concentration: 200 uM; treatment time: 3 h
USP34 = USP34 (UniProt Q70CQ2)
Procedure, shortened: (§1)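 Labelling with Biotin-Ahx-Ub-VS (0.5 µM final, 1 h) followed a 3 h triplicate treatment of HEK293T lysate (495 µg per sample, Tris/CHAPS/IGEPAL buffer with protease inhibitors) with fragment at 200 µM or vehicle. Labelled DUBs were NeutrAvidin-enriched, digested with LysC and trypsin, and run by diaPASEF LC-MS/MS. The values, average log2 fragment/vehicle ratios by unpaired t-test, come from global-median-normalised Spectronaut label-free quantities. Proteins with ≥2 unique peptides were used.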

USP36 = molecular target: T1, USP36 (UniProt Q9P275)
T1 sequence (whole entry): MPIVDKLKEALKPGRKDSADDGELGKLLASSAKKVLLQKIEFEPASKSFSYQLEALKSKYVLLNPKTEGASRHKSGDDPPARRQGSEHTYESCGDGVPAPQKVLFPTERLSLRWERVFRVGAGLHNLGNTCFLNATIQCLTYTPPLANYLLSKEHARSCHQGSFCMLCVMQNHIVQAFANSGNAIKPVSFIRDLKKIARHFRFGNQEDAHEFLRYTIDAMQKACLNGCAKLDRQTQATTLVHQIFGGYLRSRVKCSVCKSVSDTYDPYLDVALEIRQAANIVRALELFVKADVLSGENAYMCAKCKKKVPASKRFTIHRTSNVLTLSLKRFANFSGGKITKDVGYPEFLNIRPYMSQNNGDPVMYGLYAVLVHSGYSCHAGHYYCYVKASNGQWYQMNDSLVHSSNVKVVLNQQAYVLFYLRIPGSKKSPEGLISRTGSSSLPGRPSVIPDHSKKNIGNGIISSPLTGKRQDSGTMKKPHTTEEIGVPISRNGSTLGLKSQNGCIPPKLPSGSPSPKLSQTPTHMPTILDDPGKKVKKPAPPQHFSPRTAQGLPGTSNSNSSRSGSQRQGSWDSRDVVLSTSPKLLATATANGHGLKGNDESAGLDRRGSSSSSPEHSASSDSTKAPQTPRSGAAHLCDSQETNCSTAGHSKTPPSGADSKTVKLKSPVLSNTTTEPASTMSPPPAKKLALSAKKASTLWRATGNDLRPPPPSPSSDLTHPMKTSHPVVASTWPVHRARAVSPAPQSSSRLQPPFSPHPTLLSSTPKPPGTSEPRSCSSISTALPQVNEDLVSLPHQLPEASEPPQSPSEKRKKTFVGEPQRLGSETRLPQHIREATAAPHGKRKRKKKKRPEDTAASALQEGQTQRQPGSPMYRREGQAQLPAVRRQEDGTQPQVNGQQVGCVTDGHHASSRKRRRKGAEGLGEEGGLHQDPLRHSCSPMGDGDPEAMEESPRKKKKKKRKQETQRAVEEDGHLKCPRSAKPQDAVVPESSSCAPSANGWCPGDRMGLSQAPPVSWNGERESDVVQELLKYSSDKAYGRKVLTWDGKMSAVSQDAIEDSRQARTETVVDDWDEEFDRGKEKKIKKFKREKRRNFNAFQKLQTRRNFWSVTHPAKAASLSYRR
Procedure, shortened: as §1

USP38 = molecular target: T2, USP38 (UniProt Q8NB14)
T2 sequence (whole entry): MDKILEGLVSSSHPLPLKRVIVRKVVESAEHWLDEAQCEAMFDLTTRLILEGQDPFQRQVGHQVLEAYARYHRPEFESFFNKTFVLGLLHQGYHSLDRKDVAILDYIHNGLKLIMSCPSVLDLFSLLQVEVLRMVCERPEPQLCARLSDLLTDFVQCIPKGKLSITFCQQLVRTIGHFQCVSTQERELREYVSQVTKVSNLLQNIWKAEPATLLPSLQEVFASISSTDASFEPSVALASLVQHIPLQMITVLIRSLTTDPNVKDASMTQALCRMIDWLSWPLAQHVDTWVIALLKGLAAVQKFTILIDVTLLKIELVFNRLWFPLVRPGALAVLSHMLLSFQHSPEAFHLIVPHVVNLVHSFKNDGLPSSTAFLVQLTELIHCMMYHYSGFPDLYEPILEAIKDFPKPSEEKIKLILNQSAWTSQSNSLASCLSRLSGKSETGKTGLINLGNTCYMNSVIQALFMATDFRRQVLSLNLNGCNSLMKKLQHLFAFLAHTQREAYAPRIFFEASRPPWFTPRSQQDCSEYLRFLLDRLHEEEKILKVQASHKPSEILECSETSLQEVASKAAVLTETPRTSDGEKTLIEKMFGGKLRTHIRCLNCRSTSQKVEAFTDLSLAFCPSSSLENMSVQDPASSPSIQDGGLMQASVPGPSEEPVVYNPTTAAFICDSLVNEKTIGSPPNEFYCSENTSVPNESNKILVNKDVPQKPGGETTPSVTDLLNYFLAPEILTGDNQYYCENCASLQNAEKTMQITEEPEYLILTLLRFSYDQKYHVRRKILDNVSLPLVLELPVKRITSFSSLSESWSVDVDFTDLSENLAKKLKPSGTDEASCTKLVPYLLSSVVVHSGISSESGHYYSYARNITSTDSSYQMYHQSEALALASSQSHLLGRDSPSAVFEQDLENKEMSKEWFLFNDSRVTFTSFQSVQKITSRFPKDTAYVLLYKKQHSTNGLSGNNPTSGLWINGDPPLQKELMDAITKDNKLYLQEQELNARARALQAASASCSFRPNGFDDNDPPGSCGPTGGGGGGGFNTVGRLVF
Procedure, shortened: as §1

USP39 = molecular target: T3, USP39 (UniProt Q53GS9)
T3 sequence (whole entry): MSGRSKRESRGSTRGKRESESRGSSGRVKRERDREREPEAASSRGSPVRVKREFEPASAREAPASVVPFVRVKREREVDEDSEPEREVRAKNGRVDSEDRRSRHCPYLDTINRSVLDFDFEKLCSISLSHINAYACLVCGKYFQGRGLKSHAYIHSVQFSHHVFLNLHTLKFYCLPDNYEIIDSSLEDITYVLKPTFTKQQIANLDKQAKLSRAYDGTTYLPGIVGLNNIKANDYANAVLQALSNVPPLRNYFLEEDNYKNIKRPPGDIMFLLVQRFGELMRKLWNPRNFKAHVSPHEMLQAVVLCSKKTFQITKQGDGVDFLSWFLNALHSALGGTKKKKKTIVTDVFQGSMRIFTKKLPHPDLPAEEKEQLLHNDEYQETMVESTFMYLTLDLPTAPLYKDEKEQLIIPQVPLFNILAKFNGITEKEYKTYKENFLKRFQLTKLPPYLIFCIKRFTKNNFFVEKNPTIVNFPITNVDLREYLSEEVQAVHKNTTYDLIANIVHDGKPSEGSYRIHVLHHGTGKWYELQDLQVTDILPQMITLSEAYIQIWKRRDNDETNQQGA
Procedure, shortened: as §1

USP4 = molecular target: T4, USP4 (UniProt Q13107)
T4 sequence (whole entry): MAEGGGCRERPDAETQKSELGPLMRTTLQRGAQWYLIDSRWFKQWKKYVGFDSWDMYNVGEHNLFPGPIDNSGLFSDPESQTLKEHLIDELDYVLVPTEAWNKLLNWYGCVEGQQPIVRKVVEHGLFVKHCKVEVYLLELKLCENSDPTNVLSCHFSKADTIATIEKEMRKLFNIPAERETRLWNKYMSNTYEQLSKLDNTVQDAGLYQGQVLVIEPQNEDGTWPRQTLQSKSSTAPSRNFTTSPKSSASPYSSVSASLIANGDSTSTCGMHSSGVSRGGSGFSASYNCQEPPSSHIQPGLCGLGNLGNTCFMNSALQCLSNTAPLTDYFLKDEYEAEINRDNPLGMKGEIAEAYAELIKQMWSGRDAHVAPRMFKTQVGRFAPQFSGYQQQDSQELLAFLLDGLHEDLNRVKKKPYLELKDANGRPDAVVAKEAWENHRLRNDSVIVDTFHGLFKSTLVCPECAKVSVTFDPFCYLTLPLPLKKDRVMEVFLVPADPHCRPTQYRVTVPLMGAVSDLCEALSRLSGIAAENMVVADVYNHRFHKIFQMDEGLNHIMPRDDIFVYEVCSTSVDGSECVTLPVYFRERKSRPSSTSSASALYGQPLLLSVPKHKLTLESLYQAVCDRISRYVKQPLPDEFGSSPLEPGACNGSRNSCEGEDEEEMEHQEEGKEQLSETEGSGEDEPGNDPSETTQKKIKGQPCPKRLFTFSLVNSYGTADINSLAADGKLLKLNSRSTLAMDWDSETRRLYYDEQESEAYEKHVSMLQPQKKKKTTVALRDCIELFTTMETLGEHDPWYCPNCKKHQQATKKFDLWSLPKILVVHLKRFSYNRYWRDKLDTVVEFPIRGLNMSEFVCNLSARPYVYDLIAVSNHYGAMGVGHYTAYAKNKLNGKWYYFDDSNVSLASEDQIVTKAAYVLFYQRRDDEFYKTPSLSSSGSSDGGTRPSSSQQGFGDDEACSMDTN
Procedure, shortened: as §1

Measured: log2 ratio of Biotin-Ahx-Ub-VS probe labelling

USP34, sequence (Q70CQ2 whole entry, the tested form may be a part): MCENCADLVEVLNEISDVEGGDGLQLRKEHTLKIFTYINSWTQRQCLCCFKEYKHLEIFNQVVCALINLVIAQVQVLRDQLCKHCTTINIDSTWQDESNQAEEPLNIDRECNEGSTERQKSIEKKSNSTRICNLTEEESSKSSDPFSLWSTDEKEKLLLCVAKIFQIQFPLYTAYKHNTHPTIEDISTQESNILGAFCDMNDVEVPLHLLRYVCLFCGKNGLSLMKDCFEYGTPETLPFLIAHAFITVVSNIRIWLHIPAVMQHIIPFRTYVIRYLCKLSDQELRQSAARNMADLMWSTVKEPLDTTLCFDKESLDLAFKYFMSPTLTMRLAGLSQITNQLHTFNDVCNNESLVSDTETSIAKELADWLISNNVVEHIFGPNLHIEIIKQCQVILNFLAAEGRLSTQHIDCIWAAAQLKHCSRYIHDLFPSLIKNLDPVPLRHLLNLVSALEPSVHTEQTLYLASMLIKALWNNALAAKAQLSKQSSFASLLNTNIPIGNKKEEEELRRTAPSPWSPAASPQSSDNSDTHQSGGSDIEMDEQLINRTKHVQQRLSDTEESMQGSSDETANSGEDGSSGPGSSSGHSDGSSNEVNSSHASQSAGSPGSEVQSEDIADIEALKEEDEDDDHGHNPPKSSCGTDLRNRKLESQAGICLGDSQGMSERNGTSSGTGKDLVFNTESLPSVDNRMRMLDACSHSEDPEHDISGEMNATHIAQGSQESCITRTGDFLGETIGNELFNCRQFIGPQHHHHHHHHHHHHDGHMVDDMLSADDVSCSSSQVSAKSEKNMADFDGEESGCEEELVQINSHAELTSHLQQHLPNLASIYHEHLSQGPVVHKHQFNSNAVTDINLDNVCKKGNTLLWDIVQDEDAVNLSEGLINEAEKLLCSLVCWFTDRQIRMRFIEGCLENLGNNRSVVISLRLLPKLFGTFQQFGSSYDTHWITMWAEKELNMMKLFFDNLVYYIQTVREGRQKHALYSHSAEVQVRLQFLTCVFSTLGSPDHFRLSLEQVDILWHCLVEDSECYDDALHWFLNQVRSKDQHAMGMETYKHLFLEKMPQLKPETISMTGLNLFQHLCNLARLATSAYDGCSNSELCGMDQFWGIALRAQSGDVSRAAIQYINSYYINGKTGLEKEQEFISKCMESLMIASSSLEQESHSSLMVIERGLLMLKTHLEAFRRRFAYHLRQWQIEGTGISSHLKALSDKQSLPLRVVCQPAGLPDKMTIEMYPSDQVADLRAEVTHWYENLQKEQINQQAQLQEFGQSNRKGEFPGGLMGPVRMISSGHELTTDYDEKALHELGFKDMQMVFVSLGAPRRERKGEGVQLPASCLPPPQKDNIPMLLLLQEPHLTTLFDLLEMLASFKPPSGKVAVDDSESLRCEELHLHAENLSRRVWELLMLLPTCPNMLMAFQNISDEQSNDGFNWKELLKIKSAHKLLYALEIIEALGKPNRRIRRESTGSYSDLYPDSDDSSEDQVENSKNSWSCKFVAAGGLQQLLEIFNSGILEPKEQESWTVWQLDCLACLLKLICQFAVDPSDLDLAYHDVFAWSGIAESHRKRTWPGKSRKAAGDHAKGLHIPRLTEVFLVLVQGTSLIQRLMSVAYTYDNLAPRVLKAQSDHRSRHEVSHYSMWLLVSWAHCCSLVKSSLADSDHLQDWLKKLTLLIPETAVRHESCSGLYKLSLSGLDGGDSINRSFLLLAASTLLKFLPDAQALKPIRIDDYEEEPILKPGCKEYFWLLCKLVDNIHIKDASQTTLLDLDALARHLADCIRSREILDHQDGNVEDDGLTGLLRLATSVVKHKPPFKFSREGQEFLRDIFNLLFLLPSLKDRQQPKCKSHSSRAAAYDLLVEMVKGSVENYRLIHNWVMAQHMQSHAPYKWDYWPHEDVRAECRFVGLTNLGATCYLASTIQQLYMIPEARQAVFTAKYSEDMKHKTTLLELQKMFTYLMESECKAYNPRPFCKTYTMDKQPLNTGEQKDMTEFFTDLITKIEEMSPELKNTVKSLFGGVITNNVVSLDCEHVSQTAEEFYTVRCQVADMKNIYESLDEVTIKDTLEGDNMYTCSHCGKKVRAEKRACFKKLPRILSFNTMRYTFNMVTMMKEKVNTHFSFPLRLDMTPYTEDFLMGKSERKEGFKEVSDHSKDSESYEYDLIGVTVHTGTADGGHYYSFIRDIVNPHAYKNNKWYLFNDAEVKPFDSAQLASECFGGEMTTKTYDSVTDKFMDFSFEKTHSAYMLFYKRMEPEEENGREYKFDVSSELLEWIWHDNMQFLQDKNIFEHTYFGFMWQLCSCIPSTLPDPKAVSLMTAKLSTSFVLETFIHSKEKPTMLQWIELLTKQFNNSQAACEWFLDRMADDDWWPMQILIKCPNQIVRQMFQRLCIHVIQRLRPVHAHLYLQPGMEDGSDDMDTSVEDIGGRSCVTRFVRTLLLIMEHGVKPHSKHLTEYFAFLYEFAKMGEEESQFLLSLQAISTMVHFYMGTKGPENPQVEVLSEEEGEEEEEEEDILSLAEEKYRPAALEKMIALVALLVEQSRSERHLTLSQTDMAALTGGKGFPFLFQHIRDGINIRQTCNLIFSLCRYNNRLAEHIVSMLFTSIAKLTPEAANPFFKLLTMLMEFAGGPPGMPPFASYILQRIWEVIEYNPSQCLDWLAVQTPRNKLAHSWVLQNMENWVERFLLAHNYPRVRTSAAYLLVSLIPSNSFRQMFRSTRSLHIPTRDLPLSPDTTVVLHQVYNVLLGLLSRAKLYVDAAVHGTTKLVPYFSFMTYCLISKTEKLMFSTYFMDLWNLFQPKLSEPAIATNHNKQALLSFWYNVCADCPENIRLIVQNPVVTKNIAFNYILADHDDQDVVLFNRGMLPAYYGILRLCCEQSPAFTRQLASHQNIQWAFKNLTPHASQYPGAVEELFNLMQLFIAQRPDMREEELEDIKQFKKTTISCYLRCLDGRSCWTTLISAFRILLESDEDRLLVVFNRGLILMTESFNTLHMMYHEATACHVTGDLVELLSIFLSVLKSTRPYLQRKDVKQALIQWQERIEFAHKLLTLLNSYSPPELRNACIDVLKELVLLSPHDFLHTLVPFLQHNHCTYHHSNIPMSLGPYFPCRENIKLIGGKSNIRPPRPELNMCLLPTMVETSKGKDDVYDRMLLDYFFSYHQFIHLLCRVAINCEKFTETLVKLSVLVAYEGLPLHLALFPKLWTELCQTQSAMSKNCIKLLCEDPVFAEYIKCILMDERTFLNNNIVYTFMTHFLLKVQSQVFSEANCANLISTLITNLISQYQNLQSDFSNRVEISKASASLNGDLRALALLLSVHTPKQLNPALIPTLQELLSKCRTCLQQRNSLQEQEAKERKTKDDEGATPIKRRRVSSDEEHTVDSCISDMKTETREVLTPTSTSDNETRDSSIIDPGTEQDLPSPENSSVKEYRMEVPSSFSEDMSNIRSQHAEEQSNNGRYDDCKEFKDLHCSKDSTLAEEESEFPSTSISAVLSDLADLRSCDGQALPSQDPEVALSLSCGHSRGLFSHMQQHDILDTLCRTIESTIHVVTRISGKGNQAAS

CC(NC(=O)CCl)c1cc2n(n1)CCCC2.Cl (stereo not given)
inactive: USP34 -0.00259 | USP36 0.028 | USP38 -0.215 | USP39 -0.149 | USP4 -0.121
